Screening results deposited in PubChem BioAssay by Broad Institute.
Rows were chosen to be rich in hits. Some 4% of all compounds tested hit in one or more screens of this group.
Wnt act: Wnt/beta-catenin pathway activators, primary screen, cell-based, plate reader, single point | Wnt/beta-catenin reporter cell assay, activator | AID 743398, 2014 | actives 1.2% (n = 300,000) | activation, % at 9.35 µM; in the data active = activation above about 30%, passing the limit was not always enough; inconclusive = no clear call, values can overlap the other calls;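 also: 0% = neutral control wells and 100% = positive control wells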
EBV LMP1 NFkB: EBV LMP1-driven NF-kappaB luciferase reporter inhibitors, primary screen, cell-based, luminescence, single point. LMP1-induced NF-kappaB luciferase reporter cells. inhibition, % at 12.5 µM. actives 0.69% (n = 350,000); in the data active = inhibition above about 41%; inconclusive = no clear call, values can overlap the other calls;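 also: 0% = neutral control wells and 100% = reference inhibitor control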
esBAF inh: Bmi1 luciferase reporter increase in mESCs, primary screen, esBAF inhibitor project, mouse ES cells, Bmi1 luciferase knock-in, single point. actives 2% (n = 350,000). 24 h; 100% = twice the neutral-well signal. AID 602393, 2012. reporter increase, % at 12.5 µM; in the data active = activation above about 40%; inconclusive = no clear call, values can overlap the other calls;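 also: 0% = median of the plate's neutral control wells and 100% = double that signal; a rise in the Bmi1 reporter signal indicates esBAF inhibition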
Statin myotox sup: suppressors of statin myotoxicity in C2C12 myotubes, primary screen, cell-based, single point, plate reader; C2C12 myotubes + simvastatin, ATP luminescence, 48 h; scaled: DMSO 0, geranylgeraniol control 100; rescue of ATP level, % at 7.49 µM; actives 0.78% (n = 330,000);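 active = mean ATP rescue above about 67%, or every replicate alone reaching that limit, limit read from the data, passing the limit was not always enough; inconclusive = no clear call, values can overlap the other calls; inactive = mean under the limit and some replicate under it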;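 also: myotubes were challenged with 10 µM simvastatin during compound exposure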
MITF TRPM1 inh: inhibitors of MITF-dependent TRPM1 promoter reporter, primary screen, cell-based, SK-MEL-5, single point, luciferase; SK-MEL-5 TRPM1 promoter luciferase, 24 h; inhibition, % at 12.5 µM; actives 0.83% (n = 330,000);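 active = mean inhibition across replicates of 60% or more, whatever share of single replicates reaches that level; inconclusive = some that reach 60%, reason not given; inactive = mean inhibition across replicates below 60%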
MITF act: activators of MITF-driven TRPM1 promoter reporter, primary screen, cell-based, SK-MEL-5, luciferase, single point; actives 0.75% (n = 300,000); activation, % at 12.5 µM; SK-MEL-5 TRPM1-promoter luciferase, 24 h; % of positive control, neutral wells = 0;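 active = mean activation of at least 80% with every replicate also reaching 80%; inconclusive = mean reaches 80% but some replicate falls short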;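 also: 0% = neutral control wells and 100% = parthenolide positive control wells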
* hit, by the source's call; ? = inconclusive; · = not tested or not shown.

SMILES | Wnt act | EBV LMP1 NFkB | esBAF inh | Statin myotox sup | MITF TRPM1 inh | MITF act
CCCCN(Cc1cccs1)S(=O)(=O)c1csc(C(N)=O)c1 | -2.0 | -4.7 | 0.9 | 9.5 | -3.2 | 1.3
COCC#Cc1cnc2c(c1)C(=O)N([C@@H](C)CO)C[C@@H](C)[C@H](CN(C)Cc1ccccc1F)O2 | · | · | -1.7 | -1.4 | · | ·
Cc1onc(-c2ccccc2)c1C(=O)Nc1ccncc1 | -0.9 | 7.2 | -2.7 | 2.8 | 8.6 | ·
Cc1cccc(OCC(O)Cn2c(=N)n(CCN3CCCCC3)c3ccccc32)c1 (stereo not drawn) | -13.9 | 6.3 | -31.8 | -137.6 | 79.1* | ·
COc1ccc(CNC(=O)C2CCCN(S(=O)(=O)N3CC(C)CC(C)C3)C2)c(OC)c1 (stereo not drawn) | -4.8 | -8.9 | 0.7 | 7.5 | 3.6 | -5.5
CCOC(=O)/C=C(\C)Sc1cc(=O)oc2ccccc12 | -16.1 | 49.5* | -2.3 | -27.4 | 19.1 | -14.5
Cc1cc(Br)ccc1NC(=O)CNC(=O)CSc1ncccn1 | -0.4 | -5.8 | 2.4 | -5.0 | 5.6 | -3.9
CCN(C(=O)COC(=O)c1cnc(C)cn1)C1CCCCC1 | · | 4.9 | -2.9 | 134.6* | -2.8 | 1.8
FC(F)(F)c1cccc(Cn2c3[n+](c4ccc(C(F)(F)F)cc42)CCCCC3)c1 | -0.5 | 5.9 | · | · | -1.1 | -1.6
Fc1ccc(/C=C2\CCCC3=C2Nc2ncnn2C3c2ccc(F)cc2)cc1 (stereo not drawn) | · | 1.1 | -21.6 | -18.3 | 87.8* | ·
CCOC(=O)N1CCN(C(=O)C(c2ccccc2)c2ccccc2)CC1 | · | -0.1 | 0.7 | 114.8* | 7.7 | -6.2
COc1ccc(/C(C)=N/Nc2nncc3ccccc23)cc1 | 36.9* | -10.7 | -3.0 | -15.8 | -106.5 | 108.8*
CN(C)c1ccc(C(C[N+](=O)[O-])c2c(N)n(C)c(=O)n(C)c2=O)c(F)c1C#N (stereo not drawn) | 3.3 | 6.9 | 11.2 | 7.9 | 39.2 | -36.1
C=CCC1(NC(C)c2ccccc2)CCCCC1 (stereo not drawn) | -1.7 | -5.3 | · | · | 5.9 | -2.5
COc1cc(C)ccc1OCc1cc(C(=O)N(C)CCCN2CCOCC2)no1 | ? | -25.5 | 73.6* | -2.4 | -144.4 | 126.6*
C[C@@H]1CCCCO[C@H](CN(C)Cc2ccc(C(F)(F)F)cc2)[C@H](C)CN([C@@H](C)CO)C(=O)c2cc(NC(=O)CCC(F)(F)F)ccc2O1 | · | · | -7.0 | -17.4 | · | ·
COc1nc(-c2ccccc2)ccc1-c1noc(C)n1 | 49.9* | -30.1 | 30.5 | -2.6 | -50.2 | ·
CN1CCN(C(=O)C[C@@H]2CC[C@H]3[C@@H](COC[C@H](O)CN3Cc3cccc(-c4ccncc4)c3)O2)CC1 | · | · | 4.9 | 10.6 | · | ·
Cc1[nH]n(-c2ccc(Br)cc2)c(=O)c1/C=N/NC(=O)c1ccccc1 | 1.2 | 46.6* | -43.2 | 14.7 | 23.7 | -25.3
Cc1cnn(C(=S)NCCc2ccccc2)c1 | · | -7.3 | 45.7* | 1.0 | -77.6 | ·
COc1ccc(N2C3=C(CC4=C2CC(C)(C)CC4=O)C(=O)CC(C)(C)C3)cc1 | -0.8 | 10.0 | 4.6 | 3.3 | 86.9* | -86.5
COc1ccc(-c2csc(N3CCC(C(N)=O)CC3)n2)cc1 | 7.8 | -16.9 | 50.1* | -17.3 | -41.9 | 42.9
C[n+]1ccccc1/C=C/c1ccc2ncccc2c1 | -1.2 | 5.6 | 70.7* | 1.3 | 2.9 | ·
Cc1ccc(/C=C/C(=O)c2ccc([N+](=O)[O-])o2)cc1 | 10.0 | · | · | · | · | ·
CCOc1cc(CNc2ccc3[nH]c(=O)[nH]c3c2)ccc1OCC(=O)NC(C)(C)C | · | -3.8 | -13.2 | 9.4 | 10.3 | -9.5
Oc1ccc(N=Cc2ccc(OCc3ccccc3)cc2)cc1 | 14.6 | 4.9 | 48.2* | 13.9 | 38.6 | -34.5
Cc1cc(C)nc(CCNC(=O)C2CCC(=O)N(Cc3ccccc3F)C2)n1 (stereo not drawn) | 1.0 | -3.9 | 8.1 | 6.2 | -13.0 | 9.0
